Rows were chosen to be rich in hits. Some 14% of all compounds tested hit in one or more screens of this group.
USP28 block = blocks human USP28 ubiquitin-rhodamine cleavage | Q96RU2 | purified USP28, Ub-rhodamine cleavage fluorescence, 30 min | inhibition, % at 25 µM | 47,000 tested, 3% active | AID 1645857
Target sequence (Q96RU2 whole entry, looked up): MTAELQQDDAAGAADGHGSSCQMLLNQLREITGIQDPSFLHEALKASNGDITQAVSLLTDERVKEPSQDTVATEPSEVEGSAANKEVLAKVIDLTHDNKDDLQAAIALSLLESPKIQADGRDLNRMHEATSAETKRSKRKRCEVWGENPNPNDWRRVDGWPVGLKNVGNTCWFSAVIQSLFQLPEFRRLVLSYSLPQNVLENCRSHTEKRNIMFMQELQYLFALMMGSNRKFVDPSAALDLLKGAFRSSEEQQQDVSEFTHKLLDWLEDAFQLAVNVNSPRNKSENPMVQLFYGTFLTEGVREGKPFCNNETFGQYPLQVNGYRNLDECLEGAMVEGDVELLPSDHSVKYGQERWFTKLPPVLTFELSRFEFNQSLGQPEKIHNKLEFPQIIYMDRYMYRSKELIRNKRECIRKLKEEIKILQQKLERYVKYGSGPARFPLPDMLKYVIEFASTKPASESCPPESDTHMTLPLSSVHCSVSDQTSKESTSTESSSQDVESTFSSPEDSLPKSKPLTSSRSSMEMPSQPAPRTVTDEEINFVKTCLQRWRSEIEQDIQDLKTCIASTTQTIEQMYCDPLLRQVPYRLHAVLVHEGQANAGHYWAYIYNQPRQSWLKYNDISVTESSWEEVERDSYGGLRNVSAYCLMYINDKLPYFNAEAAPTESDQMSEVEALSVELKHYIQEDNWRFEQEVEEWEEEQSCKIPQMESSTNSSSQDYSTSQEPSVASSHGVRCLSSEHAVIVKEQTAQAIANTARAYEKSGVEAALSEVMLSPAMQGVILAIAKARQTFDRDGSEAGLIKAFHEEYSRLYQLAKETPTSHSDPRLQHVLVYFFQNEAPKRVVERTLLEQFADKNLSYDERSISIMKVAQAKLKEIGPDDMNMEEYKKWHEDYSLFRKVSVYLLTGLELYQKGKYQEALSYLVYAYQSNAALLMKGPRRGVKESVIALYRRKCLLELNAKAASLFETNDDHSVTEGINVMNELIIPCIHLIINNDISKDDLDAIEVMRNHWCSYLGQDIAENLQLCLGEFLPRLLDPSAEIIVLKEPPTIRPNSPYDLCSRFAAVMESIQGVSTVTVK
USP10 block = human USP10 deubiquitinase inhibition; 47,000 tested, 1.1% active; inhibition, % at 20 µM; Q14694; purified USP10, Ub-rhodamine fluorescence, 60 min
USP8 block = inhibitors of human USP8 deubiquitinase | P40818 | purified USP8, Ub-rhodamine cleavage fluorescence, 30 min | inhibition, % at 20 µM | 47,000 tested, 4.2% active | AID 1645853
USP17 block = human USP17-like deubiquitinase inhibition; A8MUK1; purified USP17, Ub-rhodamine cleavage fluorescence, 3 h; inhibition, % at 50 µM; 47,000 tested, 6.5% active
USP30 block = inhibitors of human USP30 deubiquitinase; purified USP30, Ub-rhodamine cleavage fluorescence; inhibition, % at 25 µM; 47,000 tested, 5.3% active; AID 1645860
Each line names hits and unclear results; the compound was inactive in the other large screens. Cut-off read from the data, not from the text of the source: active = inhibition above about 30%; inactive = the rest.

O=C(Nc1ccccc1-c1nc2ccccc2[nH]1)c1ccc(Br)cc1	none
Cn1ccc2ccn(CC(=O)NCc3ccc(Cl)cc3)c(=O)c21	none
Cc1ccc(S(=O)(=O)NC(C(=O)N=c2sc3ccccc3n2C)C(C)C)cc1 (centres undefined)	USP17 block 63
Cc1ccc(C(=O)N2CCN(c3ccc(CN4CCC(CO)CC4)cn3)CC2)s1	none
COc1ccc(OC)c(NC(=O)c2cc(Cl)ccc2OC)c1	USP17 block 62
COc1cc(NC(=O)c2ncoc2-c2cccs2)cc(OC)c1	none
CCOc1ccccc1CN1CCC[C@@H](Cn2nnc(-c3ccncc3)n2)C1	USP30 block 32
COc1cccc(N2CC(NC(=O)Nc3ccc(F)cc3F)CC2=O)c1 (centres undefined)	none
CC(CCc1ccccc1)NC(=O)COc1ccc(Cl)c(Cl)c1 (centres undefined)	USP28 block 31.1
CC(C)NS(=O)(=O)c1ccc(OCC(=O)N2CCC(Cc3ccccc3)CC2)cc1	USP28 block 79, USP30 block 32
COc1ccc(C(=O)Nc2nc3n(n2)C(c2ccccc2)CC(=O)N3)cc1 (centres undefined)	USP8 block 75.9, USP17 block 72.7, USP30 block 35.3
Cc1noc(C)c1-c1ccc(S(=O)(=O)Nc2cccc(C#N)c2)cc1	none
O=C(Cn1nc2ccc(C(=O)NCc3ccccc3)cn2c1=O)Nc1ccc(F)cc1	none
Cc1cc(=O)n(CC(=O)Nc2ccc(F)cc2)c(Nc2ccc(F)cc2)n1	none
CN1CCC(CNC(=O)Nc2ccccc2F)C1 (centres undefined)	none
COCCCn1c(C(=O)NCc2ccc(F)cc2)cc2c(=O)n3ccccc3nc21	USP17 block 37.8
O=[N+]([O-])c1ccc(Cc2nnc(-c3ccccc3Cl)o2)cc1	USP28 block 48, USP17 block 35
O=C(Nc1ccc(F)cc1)Nc1cccnc1	none
Cc1ccc(N2CCC(NS(=O)(=O)Cc3ccccc3)C2=O)cc1C (centres undefined)	none
CCOC(=O)C(CC(C)C)NS(=O)(=O)c1ccc(C)cc1 (centres undefined)	none
Cc1ccc2c(=O)c(C(=O)N3CCCC3)cn(CC(=O)Nc3cccc(F)c3)c2n1	none
Fc1ccc(Cc2nc(-c3ccnc(N4CCCC4)c3)no2)cc1	USP28 block 48
COc1cc(C(=O)Nc2ccc3nccnc3c2)cc(OC)c1OC	USP28 block 34
Cc1cccc(NC(=O)c2noc3c2CCc2sccc2-3)n1	USP8 block 94.1, USP17 block 64.8
COc1ccc(CNC(=O)Cn2c(N3CCCCC3)nc(C)cc2=O)cc1	none
O=C(COc1ccc(Cl)cc1)Nc1ccc(-c2cn3cccnc3n2)cc1	USP8 block 53, USP17 block 35
Cc1ccc(Nc2c(S(=O)(=O)c3ccc(C)cc3)cnc3ccc(Cl)cc23)cc1	none
CC(=O)Nc1ccc(NC(=O)c2sccc2Oc2ccc([N+](=O)[O-])cc2)cc1	none
CC(CCc1ccccc1)NC(=O)COc1ccccc1-c1nnc(-c2ccccc2)o1 (centres undefined)	USP17 block 31.2, USP30 block 41.1
CS(=O)(=O)c1ccccc1C(=O)NC1CCCc2ccccc21 (centres undefined)	none
CCS(=O)(=O)N1Cc2ccccc2CC1C(=O)N=c1sc2ccccc2n1C (centres undefined)	none
O=C(Nc1ccc(F)cc1)c1noc2c1CCc1sccc1-2	USP17 block 35.8
Cn1c(=O)c2c(C(=O)N3CCN(c4ccc(F)cc4)CC3)cc(=O)n(C)c2n(C)c1=O	none
c1ccc2c(c1)CCN(Cc1nc(-c3ccc(N4CCOCC4)nc3)no1)C2	USP8 block 36
CCc1nnc(-c2cc(S(=O)(=O)N3CCC(C)CC3)c[nH]2)o1	none
COc1ccccc1CNC(=O)c1[nH]nc2c1CCc1ccccc1-2	none
O=C(CC(NCc1ccco1)C(=O)O)Nc1ccccc1Cl (centres undefined)	none
O=C(NCC1(c2ccccc2)CCOCC1)c1ccc(F)cc1	none
CN1CCOC(C)(C(=O)NCc2cccc(Cl)c2)C1 (centres undefined)	none
O=C(c1cc(Cl)ccc1Cl)N1CCN(c2ccc3nnc(-c4ccco4)n3n2)CC1	USP8 block 49.1, USP17 block 61.3
O=C(NC1CCCCC1)C(c1ccc(F)cc1)N(C(=O)CN1C(=O)c2ccccc2S1(=O)=O)c1ccccc1 (centres undefined)	USP30 block 31
Cc1ccc2c(C)c(C(=O)N(Cc3ccc(Cl)cc3)Cc3ccco3)oc2c1C	USP8 block 49, USP17 block 35
O=C(CCn1c(=O)c2ccccc2n(Cc2ccc([N+](=O)[O-])cc2)c1=O)NCc1ccco1	none

Source: PubChem BioAssay
